Measurements as given in PubChem BioAssay (EPA / NIEHS).
“And” between values parts separate entries of the source, which are not always exact repeats. Identical values can stand only once. Records with an inconclusive call do not appear. The source made the active and inactive calls. The calls were made as follows: active = hit-call score of the fitted dose curve at least 0.9, where 1 is the maximum; inconclusive = response in the unintended direction; inactive = score below 0.9.

Assay: TOX21_p53_BLA_p2_viability: Viability Assessment in the Tox21 HCT-116 p53 Agonism Beta-lactamase Assay, Phase 2 (AID 2283591);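 also: compound exposure lasted 16 h at 37 °C; actives lower the ATP signal meaning cytotoxicity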
Excerpt: TOX21_p53_BLA_p2 is a cell-based, single-readout assay that uses HCT116, a human intestinal cell line, […] in a 1536-well plate.TOX21_p53_BLA_p2_viability is an assay readout measuring cellular ATP content and detected with CellTiter-Glo Luciferase-coupled ATP quantitation.TOX21_p53_BLA_p2_viability used a type of viability reporter where loss-of-signal activity can be used to understand changes in the cell viability. Furthermore, this assay endpoint can be referred to as a secondary readout, because this assay has produced multiple assay endpoints where this one serves a viability function. To generalize the intended target to other relatable targets, this assay endpoint is annotated to the cell cycle intended target family, where the subfamily is cytotoxicity.
Thawing Method: Place 14 mL of pre-warmed thaw medium into a 15 mL of conical tub. Remove the vial of cells to be thawed from liquid nitrogen and thaw rapidly by placing at 37C in a water bath with gentle agitation for 1-2 minutes. Decontaminate the vial by wiping with 70% ethanol before opening in a biological safety cabinet. Transfer the vial contents drop-wise into 14 mL of thaw medium in a sterile 15-mL conical tub. Centrifuge cells at 900 rpm for 4 minutes and resuspend in thaw medium. Transfer contents to the T75 tissue culture flask containing Thaw Medium and place flask in a humidified 37C/5% CO2 incubator. Switch to growth medium at first passage.Propagation Method: Aspirate medium, rinse once in DPBS, add 0.25% Trypsin/EDTA and swirl to coat the cell evenly. Add an equal volume of Growth Medium to inactivate Trypsin after 2-3 minutes incubation at 37C. Centrifuge cells at 900 rpm for 4 minutes and resuspend in growth medium. Cell should be passage or fed at least twice a week.Assay Protocol: Harvest cells from culture in growth medium and resuspend in assay medium. 2.2 Dispense 4000 cells/5 uL/well into 1536-well black/clear bottom plates using a Multidrop dispenser. After the cells were incubated at 37C for 5 hours, 23 nL of compounds dissolved in DMSO were transferred to the assay plate by a PinTool resulting in a 217-fold dilution. Incubate the plates for 16 hours at 37C, 5% CO2. Add 1 uL of 6X LiveBLAzer FRET B/G (CCF4-AM) Substrate Mixture to each well using a BioRAPTR dispenser and incubate the plates at room temperature for 2 hours. Measure fluorescence intensity at 460 and 530 nm emission and 405 nm excitation by an Envision detector. Data is expressed as the ratio of 460nm/530nm emissions. Add 4 uL of Cell-titer Glo to each well using BioRAPTR and incubate the plates at room temperature for […]. For cell viability readout that measures cytotoxicity, 4 ul/well of CellTiter-Glo reagent was added into the assay plates using a Flying Reagent Dispenser. After 30 min incubation at room temperature, the luminescence intensity in the plates was measured using a ViewLux plate reader.
With `O=S(=O)(c1ccc(O)cc1)c1ccc(O)cc1` the outcome was “inactive”. With `C=C(C)C(=O)OCC1CO1` (stereo not given) the outcome was “inactive”. For `C/C(=N\NC(=O)Nc1cc(F)cc(F)c1)c1ncccc1C(=O)O`, the outcome was “inactive”. In the case of `CCC1(c2ccccc2)C(=O)N=C(O)NC1=O` (stereo not given), the outcome is reported as “inactive”. With `CCCCN(CCCC)N=O` the outcome was “inactive”. With `O=P(OCC(Br)CBr)(OCC(Br)CBr)OCC(Br)CBr` (stereo not given) the outcome was “inactive”. For `COP(=O)(O)OC`, the outcome was “inactive”. With `CCOP(=S)(NC(C)C)Oc1ccccc1C(=O)OC(C)C` (stereo not given) the outcome was “inactive”. With `COC(N)=O` the outcome was “inactive”. With `CCC(C)(C)c1ccc(O)cc1` the outcome was “inactive”. In the case of `Cc1cccc(N)c1`, the outcome is reported as “inactive”. For `CCOc1ccc(C(C)(C)COCc2cccc(Oc3ccccc3)c2)cc1`, the outcome was “inactive”. With `Nc1ccc2ccccc2c1` the outcome was “inactive”. In the case of `O=C(O)C1C(C(=O)O)C2(Cl)C(Cl)=C(Cl)C1(Cl)C2(Cl)Cl` (stereo not given), the outcome is reported as “inactive”. For `ClC1=C(Cl)C2(Cl)C3C(Cl)C(Cl)CC3C1(Cl)C2(Cl)Cl` (stereo not given), the AC50 was 50.8 µM (active) and 46 µM (active). With `CC(C)(C)OOC(C)(C)C` the outcome was “inactive”. With `CC1(C)CN=C(NN=C(/C=C/c2ccc(C(F)(F)F)cc2)/C=C/c2ccc(C(F)(F)F)cc2)NC1` the AC50 was 14.7 µM (active). For `C=CC(=O)OCC(CC)(COC(=O)C=C)COC(=O)C=C`, the AC50 was 46.1 µM (active) and 95.1 µM (active). For `CC(C)Nc1ccc(Nc2ccccc2)cc1`, the AC50 was 46.1 µM (active) and 45.9 µM (active) and 23 µM (active). For `NNC(N)=S`, the outcome was “inactive”. In the case of `CCOP(=S)(OCC)SCn1nnc2ccccc2c1=O`, the outcome is reported as “inactive”. For `c1nc[nH]n1`, the outcome was “inactive”. With `CCN(CC)c1ccccc1` the outcome was “inactive”. In the case of `CCOP(=S)(S)OCC`, the outcome is reported as “inactive”. For `O=P1(N(CCCl)CCCl)NCCCO1` (stereo not given), the outcome was “inactive”. With `Nc1ccc(Cl)cc1` the outcome was “inactive”. With `CCCCOCCOP(=O)(OCCOCCCC)OCCOCCCC` the outcome was “inactive”. For `CCOC(=O)c1ccccc1C(=O)OCC`, the outcome was “inactive”. With `c1ccc2c(c1)Nc1ccccc1S2` the outcome was “inactive”. In the case of `CC1=C(C(=O)Nc2ccccc2)S(=O)(=O)CCO1`, the outcome is reported as “inactive”. With `CCOS(=O)(=O)OCC` the outcome was “inactive”. With `O=c1ssc(Cl)c1Cl` the outcome was “inactive”. In the case of `O=NN1CCCC1`, the outcome is reported as “inactive”. For `c1ccc2c(c1)sc1ccccc12`, the outcome was “inactive”. In the case of `Cc1ccc2c(c1N)C(=O)c1ccccc1C2=O`, the outcome is reported as “inactive”. With `CCCN(CCC)c1c([N+](=O)[O-])cc(C(C)C)cc1[N+](=O)[O-]` the outcome was “inactive”. For `[N-]=[N+]=[N-]`, the outcome was “inactive”. For `O=C(CBr)OCc1ccccc1`, the outcome was “inactive”. For `O=[N+]([O-])c1ccccc1`, the outcome was “inactive”. For `CO/N=C(/C(=O)OC)c1ccccc1COc1ccccc1C`, the outcome was “inactive”.
